# Measured values reported in PubChem BioAssay AID504462 (Sanford-Burnham Center for Chemical Genomics, 2011).
# The whole screen tested about 340,000 compounds, of which about 1,700 (0.5%) were called active. This excerpt belongs to a sample that is enriched for actives. Unmarked numbers belong to inactive results. Cut-off read from the data, not from the text of the source: active = inhibition above about 40%; inactive = the rest.
# Molecular target: Cysteine protease ATG4B (Homo sapiens) (UniProt Q9Y4P1)
# Sequence (Q9Y4P1 whole entry, looked up): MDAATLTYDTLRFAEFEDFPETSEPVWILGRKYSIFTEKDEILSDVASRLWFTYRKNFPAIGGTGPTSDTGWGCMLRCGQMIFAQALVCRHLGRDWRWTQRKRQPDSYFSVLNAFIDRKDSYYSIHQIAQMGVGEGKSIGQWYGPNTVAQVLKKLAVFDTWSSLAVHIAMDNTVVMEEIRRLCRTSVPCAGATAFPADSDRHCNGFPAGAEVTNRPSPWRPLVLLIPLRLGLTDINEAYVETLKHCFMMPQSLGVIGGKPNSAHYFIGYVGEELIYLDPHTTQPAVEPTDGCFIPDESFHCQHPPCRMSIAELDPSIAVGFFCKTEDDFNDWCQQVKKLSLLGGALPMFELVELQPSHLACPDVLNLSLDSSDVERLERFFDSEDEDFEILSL
# Assay: ATG4B protease inhibitors, primary screen, biochemical, fluorescence, uHTS (AID 504462)
# Conditions: ATG4B cleavage of LC3-PLA2, NBD-HPC fluorescence, 1 h; at 8.33 µM; active compounds read high
row,Structure (SMILES),inhibition
1,Cc1c(Cl)cccc1NC(=O)Nc1ccc(C(=O)N2CCCC2)cc1,40.6% (active)
2,Cc1ccc(-c2nnn(CC(=O)N(CCO)C(C(=O)NC(C)(C)C)c3ccncc3)n2)cc1 (centres undefined),3.82%
3,CCOC(=O)c1ccc(NNC(C)=O)c([N+](=O)[O-])c1,-7.65%
4,CCCCCc1c(C)nc(N2CCN(Cc3ccc4c(c3)OCO4)CC2)[nH]c1=O,-0.63%
5,O=C(O)C1C2C=CC(C2)C1C(=O)NCc1ccccc1 (centres undefined),1.32%
6,CN(Cc1c(F)cccc1Cl)S(=O)(=O)c1cccs1,49.8% (active)
7,COc1cc(C)c(S(=O)(=O)N2CCOCC2)c(C)c1C,-9.43%
8,O=C(NCCc1ccco1)c1ccc(OCc2cn3ccccc3n2)cc1,-8.13%
9,CCC(C)N(C(=O)COC(=O)C1C(C(=O)OC)=C(C)NC(C)=C1C(=O)OC)C1CCS(=O)(=O)C1 (centres undefined),-4.18%
10,CCn1nnc(NC(=O)c2cc(Cl)c(OC)c(Cl)c2)n1,-1.88%
11,C#CCOCCOCCOCCNc1nc(N2CCN(C(=O)[C@H](CCCN=C(N)N)n3cc(C(N)[C@@H](C)CC)nn3)CC2)nc(N2CCN(C(=O)[C@H](CO)n3cc([C@@H](N)C(C)C)nn3)CC2)n1 (some centres undefined),-2.36%
12,O=C(CSc1nnc(-c2cccs2)n1Cc1ccccc1)N1CCc2ccccc2C1,31.5%
13,COc1ccc(CNC(=O)C2CCN(S(=O)(=O)c3ccc(SC)cc3)CC2)cc1,-7.7%
14,C#CCOCCOCCOCCNc1nc(N2CCN(C(=O)Cn3cc(CCO)nn3)CC2)nc(N2CCN(C(=O)Cn3cc(CCCN=C(N)N)nn3)CC2)n1,-2.83%
15,COC(=O)[C@H](Cc1ccccc1)NC(=O)[C@@H]1C[C@H]1[C@@H](NC(=O)OCc1ccccc1)c1ccccc1,3.57%
16,O=c1cc(C(F)(F)F)[nH]c(=O)n1C1CCCCC1,-7.77%
17,CCn1c2ccccc2c2cc(CC(N)=O)ccc21,25%
18,COc1ccc(NC(=O)CNc2cc(S(=O)(=O)N3CCOCC3)ccc2N2CCOCC2)c(OC)c1,-0.66%
19,Cc1cc(C)nc(-n2ncc3c2CC(c2ccc(C(C)C)cc2)CC3=O)n1 (centres undefined),-17.4%
20,COC(=O)c1ccc(CNC(=O)Cn2cc(C)c(=O)[nH]c2=O)cc1,-5.77%
21,O=C(COC(=O)c1cc2c(s1)CCCC2)NCc1ccccc1Cl,40.4% (active)
22,CCn1c(SCC(=O)N/N=C/C=C/c2ccccc2[N+](=O)[O-])nnc1-c1ccccc1,1.16%

row,Structure (SMILES),inhibition
1,CCC[C@@H]1C[C@@]1(CCC)[C@@H](NC(=O)c1ccccc1)c1ccc(C(=O)OC)cc1,-5.7%
2,O=C1c2ccccc2C(=O)N1CCCCCCN1C(=O)c2ccccc2C1=O,2.67%
3,CC1=CC2=NC(=O)/C(=C/c3coc4ccccc4c3=O)C(=N)N2O1,-5.2%
4,CC(C)CNc1ncnc2c1cnn2Cc1ccc(Cl)cc1,-1.96%
5,CC1CCN(CC(=O)c2c[nH]c3ccccc23)CC1,-5.44%
6,Cc1ccc(S(=O)(=O)N(Cc2cccc([N+](=O)[O-])c2)C(=O)N2CCN(C)CC2)cc1,3.55%
7,CCc1nc(N2CCN(C(C)=O)CC2)c2c3c(sc2n1)CCCC3,45.4% (active)
8,O=C(CCn1nnc2ccccc2c1=O)N[C@@H](Cc1c[nH]c2ccccc12)C(=O)O,0.19%
9,Cc1cc(SCc2c(F)cccc2Cl)nc(=O)[nH]1,-6.36%
10,O=C1c2ccccc2C(=O)N1Cc1cc(-c2ccccc2Cl)no1,56.3% (active)
11,Cc1cccc(OCCC(=O)OCc2csc(CC(=O)Nc3ccccc3C)n2)c1,-6.31%
12,c1ccc(C2=Nc3cccc4cccc(c34)N2)cc1,56.3% (active)
13,COc1ccc2c(c1)CCc1c(C(=O)N3CCCC3)noc1-2,-6.35%
14,O=C(c1n[nH]c2c1CCC2)N1CCCC(Nc2cccc(F)c2)C1 (centres undefined),5.08%
15,COc1ccc(/C=C2\SC(=O)N(CCC(=O)NC3CCS(=O)(=O)C3)C2=O)cc1 (centres undefined),5.85%
16,CCCc1[nH]nc2c1C(c1ccc(OC(=O)c3ccco3)cc1)C(C#N)=C(N)O2 (centres undefined),69.2% (active)
17,COc1ccc(-n2cnnc2SCC(=O)Nc2cccc([N+](=O)[O-])c2)cc1,-7.34%
18,O=C(c1cn2ccccc2n1)N1CCc2c([nH]c3ccccc23)C1c1ccccn1 (centres undefined),-13.7%
19,O=C(c1ccc(Cl)c([N+](=O)[O-])c1)N1CCN(c2ccccc2)CC1,-2.12%
20,O=C(COC(=O)c1cccs1)NCc1cccs1,-10.9%
21,CCOc1ccc(CCNC(=O)COC(=O)CCS(=O)(=O)c2ccc(C)cc2)cc1OCC,-3.02%
22,N#CCN(C(=O)COC(=O)C1CC2CCCC(C1)C2=O)c1ccccc1 (centres undefined),1.42%
